# High-throughput results (PubChem BioAssay)
# PPC-1+TRAIL kill: compounds killing PPC-1 cancer cells with TRAIL present (potentiator screen, no TRAIL-free arm); PPC-1 cells + TRAIL, ATPLite viability luminescence; 220,000 tested, 0.41% active; AID 1443; cell killing (% activity), % at 4 µM or 5 µM;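 active means cell killing above 50% in the first pass at 4 µM, then a duplicate retest at 5 µM averaging 50% or more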
# CF NFkB inh: blocks PAF-induced NF-kB reporter in cystic fibrosis cells; 360,000 tested, 0.86% active; AID 588850; inhibition, % at 5 µM; KKLEB NF-kB-GFP reporter, GFP fluorescence overnight;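 active means at least 50% inhibition at 5 µM, scaled per plate between neutral and stimulator controls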;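 further: PAF is a Pseudomonas aeruginosa culture filtrate used as stimulus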
# TRAIL sens C8: caspase-8 TRAIL sensitization | NB7+C8 cells + TRAIL, ATPlite viability luminescence | inhibition (viability loss, TRAIL sensitization), % at 10 µM | 360,000 tested, 1% active | AID 624354;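 active means compounds causing at least 50% loss of cell viability in the single-dose screen, relative to plate controls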
# hiPSC survival: enhancers of human iPSC single-cell survival. survival enhancement, % at 20 µM. hiPSC single-cell survival, ATPlite luminescence; 100% = ROCK inhibitor wells, 0% = DMSO. 360,000 tested, 0.044% active; in the data active means survival enhancement above about 18%;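 further: cells exposed to compounds for 16 hours before the ATP read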
# HIF-2a inh: HIF-2a inhibition. 786-0 RCC cells HIF-2a reporter, luciferase luminescence, overnight. inhibition, % at 18.8 µM. 360,000 tested, 0.72% active;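 active means inhibition of the luminescence signal of 40% or more relative to plate controls, in a single-dose primary screen at 18.75 µM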
# KKLEB tox: reduces viability of KKLEB cystic fibrosis airway cells | KKLEB CF airway cells viability, ATPlite luminescence, overnight; stronger effect = lower value; cells stimulated with P. aeruginosa culture filtrate | activity change (cytotoxicity), % at 5 µM | 360,000 tested, 0.36% active;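 active means corrected activity change at or below -50% at 5 µM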
# Mdm2 MdmX conf: confirmation of inhibitors of human Mdm2/MdmX interaction, set 2. shares compounds with HIF-2a inh. SaOS-2 split-luciferase Mdm2/MdmX complementation, luminescence. inhibition, % at 8 µM. 740 tested, 99% active;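 active means mean inhibition of the luminescence signal across two replicates at or above 26 percent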
# Target sequence (O15151 whole entry, looked up): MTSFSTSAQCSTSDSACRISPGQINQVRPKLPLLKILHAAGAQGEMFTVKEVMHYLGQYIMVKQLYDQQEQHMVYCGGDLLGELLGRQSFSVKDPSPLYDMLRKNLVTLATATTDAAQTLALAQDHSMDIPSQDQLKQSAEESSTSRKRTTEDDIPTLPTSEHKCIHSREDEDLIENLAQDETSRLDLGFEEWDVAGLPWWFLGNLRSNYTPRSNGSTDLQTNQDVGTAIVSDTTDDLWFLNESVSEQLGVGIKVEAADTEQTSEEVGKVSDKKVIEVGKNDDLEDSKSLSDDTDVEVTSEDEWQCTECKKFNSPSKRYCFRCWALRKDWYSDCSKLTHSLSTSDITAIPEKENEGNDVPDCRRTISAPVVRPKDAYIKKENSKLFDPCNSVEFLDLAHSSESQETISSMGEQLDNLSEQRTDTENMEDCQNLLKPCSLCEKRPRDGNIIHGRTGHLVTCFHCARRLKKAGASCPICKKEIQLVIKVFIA
# Target sequence (Q00987 whole entry, looked up): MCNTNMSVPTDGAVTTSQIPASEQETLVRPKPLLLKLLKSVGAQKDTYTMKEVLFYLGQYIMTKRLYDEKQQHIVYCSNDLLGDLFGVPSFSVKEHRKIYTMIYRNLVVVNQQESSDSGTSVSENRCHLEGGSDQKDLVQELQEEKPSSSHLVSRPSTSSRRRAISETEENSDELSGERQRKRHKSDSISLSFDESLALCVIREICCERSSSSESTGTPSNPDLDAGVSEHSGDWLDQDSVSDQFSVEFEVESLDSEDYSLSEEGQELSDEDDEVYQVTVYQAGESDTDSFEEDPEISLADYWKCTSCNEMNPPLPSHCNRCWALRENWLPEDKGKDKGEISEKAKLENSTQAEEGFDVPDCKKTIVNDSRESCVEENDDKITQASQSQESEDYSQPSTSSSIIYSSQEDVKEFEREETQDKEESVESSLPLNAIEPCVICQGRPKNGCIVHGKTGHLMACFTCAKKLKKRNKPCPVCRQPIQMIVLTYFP
# HIF-2a conf: confirmation of HIF-2a inhibitors; AID 651580; shares compounds with HIF-2a inh; inhibition, % at 18.8 µM; 1,800 tested, 56% active; 786-0 RCC cells, HIF-2a luciferase reporter luminescence, overnight;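 active means mean inhibition across four replicates of at least 40 percent at the single tested concentration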
# HIF-1a counter: counter-screen for HIF-2a inhibitors: HIF-1a inhibition in MiaPaCa-2 cells. shares compounds with HIF-2a inh. MiaPaCa-2 HIF-1a luciferase reporter, desferoxamine, overnight. inhibition, % at 18.8 µM. 1,800 tested, 72% active;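 active means mean inhibition of the reporter signal across four replicates at the single tested dose of 50% or more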
# A number is an active result; - = inactive; . = not tested or not shown. Rows were chosen to be rich in hits. Some 2.2% of all compounds tested hit in one or more screens of this group.
SMILES,PPC-1+TRAIL kill,CF NFkB inh,TRAIL sens C8,hiPSC survival,HIF-2a inh,KKLEB tox,HIF-2a conf,HIF-1a counter,others
CCN(CC(=O)Nc1c(F)cccc1F)C(=O)c1nc2nccc(C)n2n1,.,-,-,-,-,-,.,.,
Cc1cc(C)nc(NC(=O)c2cc3ccccc3o2)n1,-,-,-,-,-,-,.,.,
CC1(C)CC(=O)C2=C(C1)NC1=C(C(=O)c3ccccc31)C2c1ccc(O)cc1 (configuration not stated),-,-,-,-,44,-,-,-,
Cn1nnnc1Sc1ncnc2scc(-c3cc4ccccc4o3)c12,.,83,-,-,97,-86,96,107,Mdm2 MdmX conf=103
Cn1nnnc1Sc1ncnc2scc(-c3cccc(C(F)(F)F)c3)c12,.,71,-,-,84,-52,91,99,Mdm2 MdmX conf=103
COCCn1c(C)cc(C2=NNC(=Nc3ccccc3F)SC2)c1C,-,-,-,-,78,-,-,71,Mdm2 MdmX conf=80
CC(=O)Nc1ccc(OCC(=O)c2ccc(C)cc2C)cc1,-,-,-,-,64,-,85,-,
COc1ccc(Cl)cc1NC(=O)CN(C)C(=O)Cc1n[nH]c(=O)c2ccccc12,.,-,-,-,-,-,.,.,
Cc1nn(C)cc1S(=O)(=O)Nc1ccc2c(c1)OCCO2,-,-,-,-,41,-,45,56,
Cn1cc([N+](=O)[O-])c(C(=O)Nc2cc(Oc3ccccc3)cc([N+](=O)[O-])c2)n1,-,78,-,-,95,-,63,108,
C#Cc1ccc([C@@H]2C=C(C(=O)N3CCOCC3)O[C@H](OCc3ccc(CO)cc3)C2)cc1,.,-,-,-,-,-,.,.,
O=C(CN(c1ccc(Br)cc1)S(=O)(=O)c1ccc(Cl)c([N+](=O)[O-])c1)NCC1CCCO1 (configuration not stated),.,-,-,-,86,-,-,103,
CCN=c1scc(-c2ccc(F)cc2)n1/N=C/c1ccccn1,-,-,-,-,-,-,.,.,
COc1ccc(C=NNC(=S)Nc2ccc(F)cc2)cc1OC,.,-,-,-,48,-,-,-,
O=Nc1c(O)ccc2cc(S(=O)(=O)O)ccc12,.,-,-,-,76.2,-,82.3,-,
CS(=O)(=O)c1ccc(Cl)c(NC(=O)CSc2nc3ccccc3c(=O)n2CCCN2CCOCC2)c1,-,-,-,-,-,-,.,.,
NC(c1csc(Nc2nncc3ccccc23)n1)C1CCCCC1 (configuration not stated),.,-,-,-,68,-,-,106,
Cc1ccc(S(=O)(=O)N2CCc3c2cc([N+](=O)[O-])cc3[N+](=O)[O-])cc1,.,-,-,-,-,-,.,.,
O=C(/C=C/c1ccc(S(=O)(=O)NCc2ccco2)cc1)NCc1ccccc1Cl,-,-,-,-,42,-,-,-,
Cc1cccc(-c2nnc(-c3cccc4ccccc34)o2)c1,.,-,-,-,-,-,.,.,
COc1ccc(CNC[C@H]2O[C@@H](n3cnc4c(N)ncnc43)[C@H](O)[C@@H]2O)cc1OC,.,-,-,-,-,-,.,.,
c1ccc(CNc2nc(NCc3ccccc3)c3ccccc3n2)cc1,-,-,53,-,-,-,.,.,Mdm2 MdmX conf=103
COc1ccc(-n2nc(C#N)c(Cl)cc2=O)cc1,-,77,-,-,91,-,.,.,Mdm2 MdmX conf=103
Cn1c(=O)[nH]c(=O)c2c1nc([N+](=O)[O-])n2Cc1ccccc1,-,109.1,85.2,-,97.5,-84.7,.,.,Mdm2 MdmX conf=103.2
O=C(Nc1ccc2nc3n(c(=O)c2c1)CCCC3)c1cc([N+](=O)[O-])ccc1F,-,-,-,-,48,-,-,105,Mdm2 MdmX conf=103
SMILES,PPC-1+TRAIL kill,CF NFkB inh,TRAIL sens C8,hiPSC survival,HIF-2a inh,KKLEB tox,HIF-2a conf,HIF-1a counter,others
COc1cccc(-c2csc3ncnc(Sc4nnnn4C)c23)c1,.,-,-,-,47,-,43,98,
CCn1c2ccccc2c2nc3ccccc3nc21,-,-,-,-,-,-,.,.,
Cc1c(C#N)c(O)n(C)c(=O)c1N=Nc1ccc(S(N)(=O)=O)cc1,.,-,-,-,-,-,.,.,
CC1CCCN(S(=O)(=O)c2ccccc2[N+](=O)[O-])C1 (configuration not stated),-,-,-,-,-,-,.,.,
O=[N+]([O-])c1ccc(Oc2cccc3cccnc23)c([N+](=O)[O-])c1,-,-,-,-,41,-,-,-,
O=CC(O)C1OC(=O)C(O)C1O (configuration not stated),.,-,-,-,-,-,.,.,
CCCCn1c2c(c(=N)c3c1CCC3)CCC2,-,-,-,-,-,-,.,.,
O=C(NC1CCOCC1)C1CCC(=O)N(Cc2ccc(Cl)cc2)C1 (configuration not stated),.,-,-,-,-,-,.,.,
Cn1nnnc1Sc1ncnc2scc(-c3ccc(-c4ccccc4)cc3)c12,.,88,-,-,46,-63,-,101,
O=C(COc1ccccc1Cl)NCCCNC(=O)c1cccnc1,.,-,-,-,-,-,.,.,
c1ccc(-c2cn3ccccc3n2)cc1,.,-,-,-,-,-,.,.,
Cc1onc(C(=O)N2CCN(c3ccccc3)CC2)c1[N+](=O)[O-],.,-,-,-,-,-,.,.,
CC(Oc1cccc(Br)c1)C(=O)NNC(=O)CCNC(=O)c1ccccc1Cl (configuration not stated),.,-,-,-,-,-,.,.,
NC(N)=N/N=C/c1ccc(OCc2ccccc2Cl)cc1,-,-,-,-,93,-,-,106,
COc1ccc(C2C(O)C(c3c[nH]c4ccccc34)=NN2C(=O)CCl)cc1 (configuration not stated),.,98,96,-,93,-89,88,106,
COC(=O)/C=C/c1ccc2c(c1)S(=O)(=O)N(Cc1ccc(OC)cc1)[C@H]2CC(=O)OC,.,-,-,-,-,-,.,.,
Cc1ccc(S(=O)(=O)/N=C2\C(=O)c3ccccc3C([O-])=C2n2cc[n+](CCC(C)C)c2)cc1,-,-,-,-,-,-,.,.,
CN(C)Cc1cc(C(F)(F)F)ccc1C(O)(c1ccccc1)c1ccccc1,.,-,-,-,-,-,.,.,
CCOC(=O)c1nnc(-c2ccccc2)nc1Sc1ccccc1Cl,-,-,-,-,63,-,-,92,
O=C1CCCCCN1C(=O)c1ccccc1,.,-,-,-,-,-,.,.,
Cc1ccc2nc(-c3ccc(SCC(=O)Nc4nc(C)cs4)nc3)[nH]c2c1,-,-,-,-,-,-,.,.,
CCOC(=O)Cc1csc(NC(=S)NC(=O)c2ccc([N+](=O)[O-])cc2)n1,-,-,-,-,63,-,71,-,
CC(C)(C)c1ccc(/C=C(\c2nc3ccccc3[nH]2)S(=O)(=O)c2ccccc2)cc1,.,94,-,-,95,-70,97,108,Mdm2 MdmX conf=103
